{"source": "PubChem BioAssay", "data": [{"test": "small-molecule binders of probe aInhba, primary screen, biochemical, small-molecule microarray, 635/667 nm fluorescence (AID 1148);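 note: score merges 667nm spot fluorescence with signal-to-noise for antibody binding to printed compounds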", "settings": "higher = more signal", "values": [{"smiles": "COC(=O)C(CC#Cc1ccc2c(c1)[C@]1(C(=O)N2)[C@H](c2ccc(O)cc2)N2[C@H](c3ccccc3)[C@H](c3ccccc3)OC(=O)[C@H]2[C@@H]1C(=O)N1CCCCCCC1)C(=O)OC", "composite z-score": 1.36}, {"smiles": "CC(C)=CCCC(C)=CC(O)C1C=CC2C(=O)N(c3ccccc3)C(=O)C2N1Nc1ccccc1F", "note": "(stereo unspecified)", "composite z-score": 0.0047}, {"smiles": "CN(C)CCCCNC(=O)[C@H]1C[C@H]2C(=O)N[C@@H](CCCC[N+](C)(C)C)C(=O)N2[C@H]1c1ccc(O)cc1", "composite z-score": -0.179}, {"smiles": "CN(C)CCCNC(=O)[C@@H]1c2ccccc2C(=O)N(C2CCCCC2)[C@H]1c1ccc(CO)cc1", "composite z-score": 0.271}, {"smiles": "CC(C)CNC(=O)[C@@H]1c2ccccc2C(=O)N(C2CCCCC2)[C@H]1c1ccc(CO)cc1", "composite z-score": -0.101}, {"smiles": "O=C1C2C=CC(C(O)c3ccco3)N(Nc3ccccc3)C2C(=O)N1c1ccccc1", "note": "(stereo unspecified)", "composite z-score": -0.0963}, {"smiles": "COc1ccc([Si](C)(C)[C@@H]2[C@@H](CCn3cc([C@H](O)c4ccccc4)nn3)O[C@]3(C(=O)N(c4ccccc4)c4ccccc43)[C@H]2C)cc1", "composite z-score": -0.22}, {"smiles": "CCCNC(=O)[C@@]1(Sc2ccc(C)cc2)CC(=O)N(C2CCCCC2)[C@@H]1c1ccc(CO)cc1I", "composite z-score": -0.198}, {"smiles": "COC(=O)C(CC#Cc1ccc2c(c1)[C@]1(C(=O)N2)[C@H](C(=O)Nc2nc3ccccc3s2)[C@H]2C(=O)O[C@H](c3ccccc3)[C@H](c3ccccc3)N2[C@@H]1c1ccc(OCCO)cc1)C(=O)OC", "composite z-score": 0.146}, {"smiles": "CC(=O)NCCCC[C@@H]1NC(=O)[C@@H]2C[C@H](C(=O)NCCCCCCN)[C@H](c3cccc(OCCO)c3)N2C1=O", "composite z-score": -0.128}, {"smiles": "COc1ccc([Si](C)(C)[C@H]2[C@H](CCO)O[C@@]3(C(=O)N(Cc4ccc(N5C(=O)c6ccccc6Oc6ccccc65)cc4)c4ccccc43)[C@@H]2C)cc1", "composite z-score": -0.0762}, {"smiles": "CCCCC=C[C@@H](NC(=O)c1ccccc1)c1ccccc1", "composite z-score": 0.162}, {"smiles": "COCCOC(=O)N1C(=O)[C@@]2(c3cc(C#CC4=CCCCC4)ccc31)[C@H](C(=O)N1CCCCCCC1)[C@H]1C(=O)O[C@H](c3ccccc3)[C@H](c3ccccc3)N1[C@@H]2c1ccc(OCCO)cc1", "composite z-score": 0.515}, {"smiles": "COCCOC(=O)N1C(=O)[C@@]2(c3cc(C#CCNC(N)=O)ccc31)[C@H](c1ccc(O)cc1)N1[C@H](c3ccccc3)[C@H](c3ccccc3)OC(=O)[C@H]1[C@@H]2C(=O)N1CCN(c2ncccn2)CC1", "composite z-score": -0.0898}, {"smiles": "COCCOC(=O)N1C(=O)[C@@]2(c3cc(C#CCCO)ccc31)[C@H](c1ccccc1OCCO)N1[C@H](c3ccccc3)[C@H](c3ccccc3)OC(=O)[C@H]1[C@@H]2C(=O)N1CCCCCCC1", "composite z-score": 1.45}, {"smiles": "CC(=O)N1CC(C(O)C2C=CC3C(=O)NC(=O)C3N2Nc2ccc(Cl)cc2Cl)c2ccccc21", "note": "(stereo unspecified)", "composite z-score": 0.16}, {"smiles": "COc1cc2c(cc1OC)CN(C(=O)[C@@H]1[C@H]3C(=O)O[C@H](c4ccccc4)[C@H](c4ccccc4)N3[C@H](c3ccc(O)cc3)[C@@]13C(=O)Nc1ccc(C#CCCO)cc13)CC2", "composite z-score": -0.0493}, {"smiles": "NCCCCCNC(=O)[C@H]1C[C@H]2C(=O)N[C@@H](Cc3ccccc3)C(=O)N2[C@H]1c1ccc(O)cc1", "composite z-score": 0.641}, {"smiles": "CC(C)OC(=O)CC(=O)CC(O)c1ccc([N+](=O)[O-])cc1", "note": "(stereo unspecified)", "composite z-score": -0.0044}, {"smiles": "CCCNC(=O)[C@@]1(C)c2ccccc2C(=O)N(Cc2ccccc2)[C@H]1c1ccc(CO)cc1", "composite z-score": 0.101}, {"smiles": "COC(=O)[C@@]1(Cc2ccc(OC)cc2)[C@H]2c3cc(C(=O)N4CCCC4)n(Cc4cc(C)n(C)n4)c3C[C@H]2CN1C(=O)c1ccccc1", "composite z-score": 0.605}, {"smiles": "C=CCC(OC(C)=O)[C@@H]1[C@@H](N(Cc2ccc(-c3cccc(C(F)(F)F)c3)o2)C(=O)c2ccc(C)cc2)c2cc(OCCCO)ccc2N1C(=O)Cc1ccc(OC)cc1", "note": "(stereo partly specified)", "composite z-score": -0.128}, {"smiles": "CC(=O)n1cc(C(O)C2C=CC3C(=O)N(c4ccccc4)C(=O)C3N2Nc2ccc(C(C)C)cc2)c2ccccc21", "note": "(stereo unspecified)", "composite z-score": 0.161}, {"smiles": "C=CCC(OC(C)=O)[C@@H]1[C@@H](N(Cc2ccc(-c3ccccc3)cc2)C(=O)c2ccc(C)cc2)c2cc(OCCCO)ccc2N1C(=O)Cc1ccc2ccccc2c1", "note": "(stereo partly specified)", "composite z-score": -0.0986}, {"smiles": "COc1cc(C(O)C2C=CC3C(=O)N(Cc4ccccc4)C(=O)C3N2n2cnnc2)cc(OC)c1OC", "note": "(stereo unspecified)", "composite z-score": 0.255}, {"smiles": "COc1ccc(C(=O)Nc2cccc(CN3C(=O)[C@@]4(O[C@@H](CC(=O)N(CCO)Cc5ccccc5)[C@H]([Si](C)(C)c5ccc(OC)cc5)[C@H]4C)c4ccccc43)c2)cc1", "composite z-score": -0.101}]}]}
